# Results: PubChem BioAssay (Tox21)
# Where “and” joins values, the source holds several entries; their conditions need not be identical. Equal entries are not always repeated. Inconclusive results are not listed. Where a call stands in place of a potency, no number is given. A structure can be active in one record and inactive in another. Calls of active or inactive are those of the source. Calls follow the shape of the full dose curve.
# Key:
# [1] = biological target: Acetylcholinesterase (Homo sapiens) (UniProt P22303); experiment: Acetylcholinesterase (AChE) small molecule antagonists: colormetric cell-based qHTS assay (AID 1347395); also: nearly all actives have a fitted effect of over 30% in size; also: potency is read from the fitted curve at half-maximal effect
# Acetylcholinesterase (Homo sapiens), sequence (P22303 whole entry, looked up): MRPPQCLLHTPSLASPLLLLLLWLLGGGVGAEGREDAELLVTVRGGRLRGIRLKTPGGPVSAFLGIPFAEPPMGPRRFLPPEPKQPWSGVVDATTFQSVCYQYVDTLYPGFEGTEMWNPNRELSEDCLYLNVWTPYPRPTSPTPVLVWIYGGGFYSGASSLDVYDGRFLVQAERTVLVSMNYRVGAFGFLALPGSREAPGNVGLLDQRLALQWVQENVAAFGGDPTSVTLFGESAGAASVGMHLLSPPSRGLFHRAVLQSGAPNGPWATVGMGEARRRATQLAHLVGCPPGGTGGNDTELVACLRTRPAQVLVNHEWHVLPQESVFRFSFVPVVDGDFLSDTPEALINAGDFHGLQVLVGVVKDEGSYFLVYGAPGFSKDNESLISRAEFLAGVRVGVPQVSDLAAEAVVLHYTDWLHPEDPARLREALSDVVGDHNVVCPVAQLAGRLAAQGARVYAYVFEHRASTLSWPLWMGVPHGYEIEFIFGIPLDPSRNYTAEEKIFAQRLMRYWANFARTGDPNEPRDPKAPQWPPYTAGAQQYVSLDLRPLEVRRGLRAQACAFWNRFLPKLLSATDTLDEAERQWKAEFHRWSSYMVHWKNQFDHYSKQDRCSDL
# Outline: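 Colorimetric read-out: DTNB detects thiocholine released when cellular AChE in SH-SY5Y cells hydrolyses acetylthiocholine. Cells attached overnight, received compound for 30 min at 37 C, then substrate mix for 90 min at 37 C.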
# [2] = biological target: Acetylcholinesterase (Homo sapiens) (UniProt P22303); experiment: Acetylcholinesterase (AChE) small molecule antagonists: enzyme-based qHTS assay (AID 1347397); conditions: Potency: AChE enzyme activity inhibition; outcome: AChE enzyme activity inhibition; also: nearly all actives have a fitted effect of over 55% in size; also: potency is read from the fitted curve at half-maximal effect
# Outline: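 Recombinant human AChE (50 mU/mL) preincubated with compound 30 min at room temperature; acetylthiocholine plus DTNB then added, and thiocholine formation read colorimetrically after 10 min at room temperature. DMSO served as vehicle control.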
# [3] = biological target: Acetylcholinesterase (Homo sapiens) (UniProt P22303); experiment: Acetylcholinesterase (AChE) small molecule antagonists: fluorescence cell-based qHTS assay (AID 1347398); conditions: Potency: AChE activity; outcome: AChE activity; also: nearly all actives have a fitted effect of over 50% in size; also: potency is read from the fitted curve at half-maximal effect
# Outline: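 SH-SY5Y cells (2000/well), attached overnight, incubated with compound 30 min at 37 C. Acetylthiocholine plus Thiolite Green then added for 40 min at room temperature. Thiocholine fluorescence (Ex/Em 490/520 nm) reports cellular AChE activity.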
# [4] = biological target: Acetylcholinesterase (Homo sapiens) (UniProt P22303); experiment: Acetylcholinesterase (AChE) small molecule antagonists: enzyme-based qHTS assay with human liver microsomes (AID 1347399); conditions: Potency: qHTS inhibition; outcome: qHTS inhibition; also: nearly all actives have a fitted effect of over 60% in size
# Outline: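 Recombinant human AChE (50 mU/mL in the enzyme mix) and human liver microsomes (0.25 mg/mL final) were preincubated with compound and NADPH (0.25 mg/mL final) for 30 min at 37 C. Acetylthiocholine/DTNB was then added; thiocholine was read colorimetrically after 10 min at room temperature.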
Compound,Potency [1],Potency [2],Potency [3],Potency [4],"activity, negative = inhibition [1]","activity change, negative = inhibition [2]","activity change, negative = inhibition [3]","activity change, negative = inhibition [4]"
CC12CCC(CC1=O)C2(C)C (stereo not given),inactive,inactive,inactive,inactive,,,,
C/C=C/c1ccc(OC)cc1,inactive,inactive,inactive,inactive,,,,
O=[N+]([O-])c1ccccc1C(F)(F)F,inactive,inactive,inactive,inactive,,,,
Cc1cc(C(C)(C)C)c(O)c(C)c1Cn1c(=O)n(Cc2c(C)cc(C(C)(C)C)c(O)c2C)c(=O)n(Cc2c(C)cc(C(C)(C)C)c(O)c2C)c1=O,inactive,inactive,inactive,inactive,,,,
CC1(C)CC(=O)CC(C)(C)N1,inactive,inactive,inactive,inactive,,,,
O=C(O)c1cc(Br)c(O)c(Br)c1,inactive,inactive,inactive,inactive,,,,
CC=C(Cl)Cl,inactive,inactive,inactive,inactive,,,,
CN(C)C(=O)Nc1ccc(Cl)c(Cl)c1,inactive,inactive,inactive,inactive,,,,
O=C(Nc1ccc([N+](=O)[O-])cc1Cl)c1cc(Cl)ccc1O,inactive,inactive,inactive,inactive,,,,
CC(C)CCCCCOC(=O)CCCCC(=O)OCCCCCC(C)C,inactive,inactive,inactive,inactive,,,,
Brc1ccccn1,inactive,inactive,inactive,inactive,,,,
CC(C)CC(=O)OCc1ccccc1,inactive,inactive,inactive,inactive,,,,
CCN(O)CC,inactive,inactive,inactive,inactive,,,,
CC(C)C(=O)OCc1cccc(OC(=O)[C@@H]2N3C(=O)[C@@H](NC(=O)Cc4ccccc4)[C@H]3SC2(C)C)c1,inactive,inactive,inactive,inactive,,,,
Cc1onc(-c2ccccc2)c1C(=O)Cl,inactive,inactive,inactive,inactive,,,,
Nc1nc(=S)c2[nH]cnc2[nH]1,21.9 µM (active) and inactive,inactive,inactive,inactive,,,,
COS(=O)(=O)O,inactive,inactive,inactive,inactive,,,,
O=C(O)c1ccc(O)cc1O,inactive,inactive,inactive,inactive,,,,
CC(C)OCCO,inactive,inactive,inactive,inactive,,,,
CCCCCCCCCCCCS,inactive,inactive,inactive,inactive,,,,

Compound,Potency [1],Potency [2],Potency [3],Potency [4],"activity, negative = inhibition [1]","activity change, negative = inhibition [2]","activity change, negative = inhibition [3]","activity change, negative = inhibition [4]"
CCC(C)c1nccnc1OC (stereo not given),inactive,inactive,inactive,inactive,,,,
CCc1ccc(Br)cc1,inactive,inactive,inactive,inactive,,,,
CCCCN(CCCC)C(=O)N(CCCC)CCCC,inactive,inactive,inactive,inactive,,,,
CCO[Si](CCCS)(OCC)OCC,inactive,inactive,inactive,inactive,,,,
O=C(Oc1ccccc1)c1ccc(O)cc1,inactive,inactive,inactive,inactive,,,,
CC(C)(C#N)c1cc(Cn2cncn2)cc(C(C)(C)C#N)c1,inactive,inactive,inactive,inactive,,,,
CC(C)(c1ccccc1)c1ccc(Nc2ccc(C(C)(C)c3ccccc3)cc2)cc1,inactive,inactive,inactive,inactive,,,,
C[C@H]1C[C@H](O)c2ccsc2S1(=O)=O,inactive,inactive,inactive,inactive,,,,
CC(C)(CO)COC(=O)C(C)(C)CO,inactive,inactive,inactive,inactive,,,,
OCCCCCCCCCCCCBr,inactive,inactive,inactive,inactive,,,,
Oc1ccc(-c2ccccc2)c(Cl)c1,inactive,inactive,inactive,inactive,,,,
O=C(O)Cc1ccccc1Oc1ccc(Cl)cc1Cl,inactive,inactive,inactive,inactive,,,,
O=C1NC(=O)[C@@]2(CCOc3ccc(F)cc32)N1,inactive,inactive,inactive,inactive,,,,
CCc1cccc(C)c1N(C(=O)CS(=O)(=O)O)C(C)COC (stereo not given),inactive,inactive,inactive,inactive,,,,
Nc1nc(N)c2nc(-c3ccccc3)c(N)nc2n1,inactive,inactive,inactive,inactive,,,,
C=CC(=O)OCCCCCCCCCC,inactive,inactive,inactive,inactive,,,,
CCC(N)(CO)CO,inactive,inactive,inactive,inactive,,,,
CCCCCCCCSCC,inactive,inactive,inactive,inactive,,,,
O=C1[C@H](CC[C@H](O)c2ccc(F)cc2)[C@@H](c2ccc(O)cc2)N1c1ccc(F)cc1,inactive,inactive,inactive,inactive,,,,
CC(=O)CC(C)(C)C1CCCCC1,inactive,inactive,inactive,inactive,,,,

Compound,Potency [1],Potency [2],Potency [3],Potency [4],"activity, negative = inhibition [1]","activity change, negative = inhibition [2]","activity change, negative = inhibition [3]","activity change, negative = inhibition [4]"
CC/C=C\CCOC(=O)CCCCC,inactive,inactive,inactive,inactive,,,,
CCCCCC1CCCC(=O)O1 (stereo not given),inactive,inactive,inactive,inactive,,,,
Cc1ccc(-n2nc(C(C)(C)C)cc2NC(=O)Nc2ccc(OCCN3CCOCC3)c3ccccc23)cc1,inactive,inactive,inactive,inactive,,,,
Cc1cc(O)c2c(c1)C(=O)c1cc(O)cc(O)c1C2=O,inactive,inactive,15.5 µM (active) and inactive,inactive,,,,
CCCCC[C@H](O)/C=C/[C@H]1[C@H](O)CC(=O)[C@@H]1C/C=C\CCCC(=O)O,inactive,inactive,inactive,inactive,,,,
CCCCCCCCCCCCCC[N+](C)(C)Cc1ccccc1,64.3 µM (active) and inactive,64.3 µM (active),36.2 µM (active) and 30.9 µM (active) and 15.8 mM (active),inactive,,,,
Nc1ccccc1N,inactive,inactive,inactive,inactive,,,,
CCN(CCO)CCCC(C)Nc1ccnc2cc(Cl)ccc12 (stereo not given),,,,,-5.02% [at 10.5 µM] (inactive),-2.76% [at 10.5 µM] (inactive),-7.12% [at 10.5 µM] (inactive),-0.168% [at 10.5 µM] (inactive)
Cc1ccncc1,inactive,inactive,inactive,inactive,,,,
Nc1ncn([C@H]2C[C@H](O)[C@@H](CO)O2)c(=O)n1,inactive,inactive,inactive,inactive,,,,
Cc1c(Cl)c(=O)oc2cc(O)ccc12,35.6 µM (active),inactive,71 µM (active),inactive,,,,
COc1ccc(Cc2cnc(N)nc2N)cc1OC,inactive,inactive,inactive,inactive,,,,
CCCC1CCC(=O)O1 (stereo not given),inactive,inactive,inactive,inactive,,,,
CCCCCCCCCCOC(=O)c1ccccc1C(=O)OCCCCCCCC,inactive,inactive,inactive,inactive,,,,
C/C=C/CO,inactive,inactive,inactive,inactive,,,,
CCCCCCCC/C=C\CCCCCCCC(=O)OCCOC(=O)CCCCCCC/C=C\CCCCCCCC,inactive,inactive,inactive,inactive,,,,
C=C(C)C(=O)OCCCCCCCCCC,inactive,inactive,inactive,inactive,,,,
O=C1OC2(c3ccccc31)c1ccc(O)c(Br)c1Oc1c2ccc(O)c1Br,inactive,inactive,inactive,inactive,,,,
CCCOCCOCCOCCO,inactive,inactive,inactive,inactive,,,,
CCC(=O)OCCc1ccccc1,inactive,inactive,inactive,inactive,,,,
